The list is not random: actives were taken first. Their share in the collection is about 9%.
BAZ2B block – blocks human BAZ2B; Q9UIF8; AlphaScreen BAZ2B-H3K14Ac peptide displacement; Potency, µM (titrated, usually from 114 µM), hits mostly inhibitors; actives 4.4% (n = 360,000); AID 504333; also: nearly all actives have a fitted effect of over 60% in size
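Multi-concentration screen (max 110 uM) measuring displacement of acetylated histone H3 peptide from BAZ2B by AlphaScreen, using 50 nM protein, 50 nM peptide and 10 ug/mL streptavidin donor plus Ni-chelate acceptor beads.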
G9a block – inhibitors of human histone lysine methyltransferase G9a; Potency, µM (highest dose often 102 µM), most hits filed as inhibitors; Q96KQ7; actives 8.8% (n = 350,000); AID 504332; G9a H3K9 monomethylation, AlphaScreen, 2 h; also: nearly all actives have a fitted effect of over 75% in size
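AlphaScreen detection with an anti-monomethyl H3K9 antibody quantified product after a 2 h room-temperature reaction containing 500 nM biotinylated H3K9 peptide, 20 µM SAM and 20 nM enzyme, which had been preincubated 15 min with compound.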
PLK1 PBD block – inhibitors of human PLK1 polo-box domain binding | actives 2.8% (n = 360,000) | Potency, µM, actives largely listed as inhibitors | AID 720504 | Plk1 PBD binding of FITC phosphopeptide, fluorescence polarization; also: series mostly up to about 57 µM; nearly all actives have a fitted effect of over 65% in size
ALOX12 inh – ALOX12 (human) lipoxygenase inhibition; purified 12hLO, xylenol orange hydroperoxide absorbance; actives 1.1% (n = 580,000); Potency, µM (titrated, usually from 108 µM), hits mostly inhibitors
Target sequence (P18054 whole entry, looked up): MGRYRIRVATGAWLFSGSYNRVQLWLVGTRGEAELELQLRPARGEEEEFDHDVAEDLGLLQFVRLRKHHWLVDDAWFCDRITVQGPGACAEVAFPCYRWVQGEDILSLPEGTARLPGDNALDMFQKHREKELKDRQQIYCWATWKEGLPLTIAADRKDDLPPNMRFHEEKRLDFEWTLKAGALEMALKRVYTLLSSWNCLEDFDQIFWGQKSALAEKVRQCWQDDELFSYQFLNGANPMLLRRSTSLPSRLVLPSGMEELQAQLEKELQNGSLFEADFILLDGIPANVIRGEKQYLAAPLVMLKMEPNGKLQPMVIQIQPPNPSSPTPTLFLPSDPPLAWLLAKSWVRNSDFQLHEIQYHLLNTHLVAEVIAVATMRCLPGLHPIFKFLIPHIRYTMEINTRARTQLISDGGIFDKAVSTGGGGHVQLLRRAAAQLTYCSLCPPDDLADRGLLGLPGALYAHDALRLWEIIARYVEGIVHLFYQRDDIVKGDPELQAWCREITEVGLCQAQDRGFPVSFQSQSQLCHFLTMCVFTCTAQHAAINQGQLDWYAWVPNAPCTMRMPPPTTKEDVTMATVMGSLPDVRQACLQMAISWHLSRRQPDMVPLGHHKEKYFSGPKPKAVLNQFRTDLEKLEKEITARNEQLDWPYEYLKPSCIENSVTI
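Hydroperoxide product was detected by ferrous iron/xylenol orange as the 573 to 405 nm absorbance ratio. Arachidonic acid at 40 uM (final) was turned over for 30 min at room temperature by 150 nM human 12hLO, pH 7.0 Hepes buffer, after 15 min compound preincubation.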
HP1b chromo inh – HP1-beta chromodomain-methylated histone interaction inhibition; actives 0.56% (n = 390,000); P83916; AlphaScreen HP1-beta / biotin-H3K9me3 peptide binding; AID 540317; Potency, µM (series often up to 114 µM), hits mostly inhibitors; also: nearly all actives have a fitted effect of over 70% in size
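HP1-beta protein (50 nM final) preincubated 30 min at room temperature with biotinylated H3(1-18)K9me3 peptide (50 nM) in PBS pH 7.4, 0.01% Tween-20, then compound added for 30 min. AlphaScreen streptavidin donor/nickel chelate acceptor beads (10 ug/mL final), 30 min dark, luminescence read.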
JMJD2A Tudor inh – blocks the human JMJD2A Tudor domain | actives 4.4% (n = 390,000) | Potency, µM (top dose mostly 114 µM), actives largely listed as inhibitors | AlphaScreen JMJD2A-Tudor / H3K4me3 peptide binding | O75164; also: nearly all actives have a fitted effect of over 50% in size
Of the large screens only hits and unclear results are named; the others gave an inactive call; ! = repeats disagree. Calls follow the shape of the dose curve; as a rule, active = well fitted curve in the direction sought with a large enough effect; inconclusive = small, poorly fitted or top-dose-only effect, or another doubt; inactive = no such curve, though single readings can be large; an effect the other way counts as inactive or inconclusive.

CCOC(=O)C1C(=O)CC(C)(O)C(C(=O)OCC)C1c1ccccc1 (stereo unspecified)	none
O=C(O)c1cccc(CN2CC(CNc3ccccc3)C3(C2)CN(c2ccccc2)C3)c1 (stereo unspecified)	none (no result: BAZ2B block, G9a block, PLK1 PBD block, HP1b chromo inh, JMJD2A Tudor inh)
NC(=S)Nc1cccc(F)c1	G9a block inconclusive
CCCOc1ccc(CCc2n[nH]c(=S)n2Cc2ccccc2)cc1	G9a block inconclusive, ALOX12 inh inconclusive
CNc1sc(C(C)=O)cc1C	ALOX12 inh 13µM (no result: BAZ2B block, G9a block, PLK1 PBD block, HP1b chromo inh, JMJD2A Tudor inh)
COC(=O)CCCNC(=O)CCc1nnc(-c2ccc(-c3ccccc3)cc2)o1	none (no result: BAZ2B block, G9a block)
Cc1cccc(NC(=O)CNC(=O)c2cc(=O)c3ccccc3o2)c1C	none (no result: BAZ2B block, G9a block, PLK1 PBD block, HP1b chromo inh, JMJD2A Tudor inh)
C/C(=N\OCc1nc2ccccc2c(=O)n1/N=C/c1cc(C)cc([N+](=O)[O-])c1O)c1ccccc1	BAZ2B block 7.9µM, ALOX12 inh inconclusive (no result: G9a block)
O=[N+]([O-])c1ccc(CN2CCN(c3ccc(F)cc3)CC2)o1	BAZ2B block inconclusive, G9a block inconclusive, ALOX12 inh inconclusive, HP1b chromo inh inconclusive, JMJD2A Tudor inh 11µM
COc1ccc(OC2CN(Cc3ccc(C(F)(F)F)cc3)C2)cc1	none (no result: BAZ2B block, G9a block, PLK1 PBD block, HP1b chromo inh, JMJD2A Tudor inh)
COc1ccc(C2=NN(C(=O)CCC(=O)O)C(c3cccs3)C2)cc1 (stereo unspecified)	none
COc1cc(-c2nnc3sc(-c4ccncc4)nn23)cc(OC)c1OC	PLK1 PBD block 12µM (no result: BAZ2B block, G9a block)
CCOCCCn1c(=S)[nH]c2cc(C(=O)NC3CCCCC3C)ccc2c1=O (stereo unspecified)	none
COC(=O)c1cc2oc(C)cc2n1Cc1cccc(Cl)c1	G9a block 14µM (no result: PLK1 PBD block)
COC(=O)C1=C(C)OC(N)=C(C#N)C1c1ccccc1F (stereo unspecified)	none
CN1[C@@H](CCC(=O)NCc2cccs2)CNC(=O)[C@@H]2[C@H]1CCN2Cc1nc2ccccc2n1C	none (no result: BAZ2B block, G9a block, PLK1 PBD block, HP1b chromo inh, JMJD2A Tudor inh)
Cc1cc(C)c(C#N)c(SCc2ccc([N+](=O)[O-])cc2)n1	none
O=C(NCc1ccccc1F)C1CCCN1C(=O)Nc1ccccc1 (stereo unspecified)	none
CCOc1c(Cl)cc(CNc2ccc3[nH]c(=O)[nH]c3c2)cc1OC	G9a block 3.5µM, JMJD2A Tudor inh inconclusive (no result: PLK1 PBD block)
CCOc1cc(CNc2ccc(O)cc2)ccc1OCc1ccc(Cl)cc1Cl	BAZ2B block inconclusive, G9a block inconclusive, JMJD2A Tudor inh 79µM (no result: ALOX12 inh)
Cc1cc(NO)nc(-c2ccc(Br)cc2)n1	G9a block inconclusive, ALOX12 inh inconclusive, HP1b chromo inh inconclusive, JMJD2A Tudor inh 20µM (no result: BAZ2B block)
COC(=O)CCc1sc(Nc2ccc(OC)cc2)nc1-c1ccc(OC)cc1	G9a block 8.9µM, JMJD2A Tudor inh inconclusive (no result: PLK1 PBD block)
C/C(=N\NC(=O)c1cccc([N+](=O)[O-])c1)c1ccco1	none
CC(C)c1cc(Nc2cccc(O)c2)cc(C(C)C)c1O	BAZ2B block 32µM, G9a block inconclusive (no result: PLK1 PBD block, ALOX12 inh, HP1b chromo inh, JMJD2A Tudor inh)
COc1ccc(N2CCN(C(=O)c3ccc(CS(=O)Cc4ccc(Cl)cc4)o3)CC2)cc1 (stereo unspecified)	BAZ2B block inconclusive, G9a block 50.1µM, JMJD2A Tudor inh inconclusive
Cc1cc(C)cc(N=c2c([N+](=O)[O-])nn(-c3cccc(Cl)c3)n2O)c1	BAZ2B block inconclusive, G9a block 40µM, JMJD2A Tudor inh inconclusive
CCN(CC)S(=O)(=O)c1cc(NC(=O)Cc2n[nH]c(=O)c3ccccc23)ccc1C	none
Cc1cc(C)cc(-c2nc(-c3ccc(Br)cc3)no2)c1	none (no result: BAZ2B block, G9a block, PLK1 PBD block, HP1b chromo inh, JMJD2A Tudor inh)
COC1=C(c2ccccc2)C(=O)c2ccccc2C1=O	BAZ2B block 45µM, G9a block 20µM, PLK1 PBD block inconclusive, HP1b chromo inh inconclusive, JMJD2A Tudor inh inconclusive
O=C1/C(=N\S(=O)(=O)c2cccs2)C([n+]2ccccc2)=C([O-])c2ccccc21	BAZ2B block inconclusive, PLK1 PBD block inconclusive
COc1cc(CNc2ccc3[nH]c(=O)[nH]c3c2)cc(Br)c1OCC(=O)NC(C)(C)C	BAZ2B block 40µM, JMJD2A Tudor inh 56µM
NC(=O)CCCCC(=O)OCCCc1cccs1	BAZ2B block inconclusive, JMJD2A Tudor inh 89µM
COc1cc2c(cc1OC)C(c1cc(OC)c(OC)cc1[N+](=O)[O-])N(C(C)=O)CC2 (stereo unspecified)	G9a block 71µM
O=C(O)/C=C/c1ccc(-c2cccc(C(F)(F)F)c2)o1	G9a block 45µM, PLK1 PBD block inconclusive
COc1cccc(NC(=O)CN(C)C(=O)c2cccc(S(=O)(=O)N3c4ccccc4CC3C)c2)c1 (stereo unspecified)	G9a block 15.8µM
CCN(CC(=O)N1CCOCC1)S(=O)(=O)c1ccccc1	ALOX12 inh inconclusive
Cc1cccc(NC(=S)N2CCCN(c3ncccc3[N+](=O)[O-])CC2)c1	BAZ2B block inconclusive, JMJD2A Tudor inh inconclusive (no result: G9a block)
O=C(/C=C/c1ccccc1Cl)N(Cc1ccc(Cl)cc1)C1CCS(=O)(=O)C1 (stereo unspecified)	none
NCC1CCCN(Cc2ccc(-c3nc(CCn4cccn4)cc(=O)[nH]3)cc2)C1 (stereo unspecified)	none (no result: BAZ2B block, G9a block, PLK1 PBD block, HP1b chromo inh, JMJD2A Tudor inh)
Cc1cccc(C)c1C(OCCN(C)C)C1CCCCC1 (stereo unspecified)	BAZ2B block inconclusive, G9a block 10µM, ALOX12 inh inconclusive, HP1b chromo inh inconclusive, JMJD2A Tudor inh 14.1µM
Cc1oc(C)c2c(=O)ccc3c(c12)OC(N)=C(C#N)C3c1ccccc1Cl (stereo unspecified)	BAZ2B block inconclusive, G9a block 28µM, PLK1 PBD block inconclusive, ALOX12 inh inconclusive
